Compound activity from PubChem BioAssay.
Vc quorum ag: induces V. cholerae light production without autoinducers | V. cholerae BH1578 lux reporter, luminescence, 6 h | activation, % at 18.7 µM | 350,000 compounds, 0.16% hits | AID 588436; in the data active means activation mostly above about 9.7%, no sharp cut-off; inconclusive means no clear call, values can overlap the other calls; inactive means mostly below about 3.7%
UGM FP inh: inhibitors of M. tuberculosis UDP-galactopyranose mutase | P9WIQ1 | purified UGM, fluorescence polarization probe displacement | inhibition, % at 10 µM | 320,000 compounds, 0.06% hits; in the data active means inhibition above about 10%, passing the limit was not always enough; inconclusive means no clear call, values can overlap the other calls
Target sequence (P9WIQ1 whole entry, looked up): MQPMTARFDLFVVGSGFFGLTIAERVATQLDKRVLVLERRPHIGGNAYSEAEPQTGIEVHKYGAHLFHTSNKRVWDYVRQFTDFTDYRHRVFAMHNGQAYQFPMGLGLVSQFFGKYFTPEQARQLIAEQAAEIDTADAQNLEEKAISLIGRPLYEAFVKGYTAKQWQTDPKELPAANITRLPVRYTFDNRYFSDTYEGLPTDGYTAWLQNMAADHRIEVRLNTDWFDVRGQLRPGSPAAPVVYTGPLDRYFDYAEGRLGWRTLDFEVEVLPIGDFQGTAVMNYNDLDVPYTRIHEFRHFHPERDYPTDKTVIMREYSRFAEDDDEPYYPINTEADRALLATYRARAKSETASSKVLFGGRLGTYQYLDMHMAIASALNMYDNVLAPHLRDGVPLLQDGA
Mtb bLac sens: beta-lactam sensitization of Mtb H37Rv; M. tuberculosis H37Rv growth with meropenem, percent inhibition; inhibition, % at 25 µM; 330,000 compounds, 0.27% hits; call rule not given here;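 further: growth measured after seven days incubation then overnight dye step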
MazF activator: increases E. coli MazEF RNase cleavage of RNA; AID 504720; 350,000 compounds, 0.32% hits; FAM/BHQ RNA-DNA oligo cleavage fluorescence, 5 h; activation, % at 20 µM; in the data active means activation above about 50%
Target sequence (P0AE70 whole entry, looked up): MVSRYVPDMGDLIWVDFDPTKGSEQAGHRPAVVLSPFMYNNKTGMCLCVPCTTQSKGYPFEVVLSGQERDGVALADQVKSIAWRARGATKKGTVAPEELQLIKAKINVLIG
FadD28 binding: M. tuberculosis FadD28 bisubstrate binding inhibition | FadD28 bisubstrate probe binding, fluorescence polarization | inhibition, % at 12.5 µM | 360,000 compounds, 0.22% hits | AID 588549; in the data active means inhibition above about 8.5%, passing the limit was not always enough; inconclusive means no clear call, values can overlap the other calls
Rv3671c protease: inhibits the M. tuberculosis serine protease Rv3671c | inhibition, % at 5.96 µM | 320,000 compounds, 0.048% hits | AID 2606; in the data active means inhibition above about 38%;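 further: extracellular domain of Rv3671c used as enzyme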
Numbers stand for hits; i = inactive; ? = inconclusive; nt = not tested or not shown; + = active, no number. Hits are enriched below; roughly 0.74% of the tested compounds scored in any of these assays.

SMILES	Vc quorum ag	UGM FP inh	Mtb bLac sens	MazF activator	FadD28 binding	Rv3671c protease
CCC(=O)N1CCN(c2ccc(NC(=S)NC(=O)c3cccc([N+](=O)[O-])c3)cc2)CC1	33	i	i	i	i	i
Cc1cc(C)c(NC(=O)Cn2nnc(C(=O)NCc3ccc4c(c3)OCO4)c2N)c(C)c1	i	i	i	70.2	i	i
COCCCNC(=O)C(C#N)c1nc2ccccc2nc1N1CCCC1 (stereo not given)	i	i	i	739	i	i
COc1ccccc1C(=O)Nc1cc(-c2ccc(C)cc2)no1	i	i	i	i	i	i
CCCNC(=S)NCCN1CCCCC1	nt	i	i	i	i	i
Cc1cn([C@H]2C[C@H](O)[C@@H](CNC(=O)CNC(=O)CN)O2)c(=O)[nH]c1=O	i	nt	nt	i	i	nt
Cc1ccc(-n2c(=O)[nH]c3ccccc3c2=O)cc1[N+](=O)[O-]	nt	nt	nt	nt	i	nt
CCc1cccc2c(C(=O)CN3C(=O)NC4(CCCCCC4)C3=O)c[nH]c12	i	i	i	i	53	i
CCN1CCCC1CN(Cc1cc2c(C)cc(C)cc2[nH]c1=O)C(=O)NC1CCCCC1 (stereo not given)	i	i	i	59	i	i
O=C(Nc1cccc2ncccc12)c1ccc(Cl)cc1	i	i	i	110.0	i	i
C#CCN1C(=O)S/C(=C\c2cc3c(cc2OC)OCO3)C1=O	i	i	i	196	i	i
CC1CC(=Cc2ccc([N+](=O)[O-])cc2)C(=O)O1 (stereo not given)	i	nt	nt	i	i	nt
CCCN1C(=O)c2ccccc2NC1c1ccc(Cl)c(Cl)c1 (stereo not given)	i	i	i	i	i	i
CN(C)c1ncnc2c1C(c1ccccc1)C(C)(C)O2 (stereo not given)	i	nt	nt	i	i	nt
NC(N)=NCCCS(=O)(=O)Nc1ccc(Nc2c3ccccc3nc3cc([N+](=O)[O-])ccc23)cc1	i	nt	nt	51	i	nt
CC1(C)Cc2c(cnn2-c2cccc(F)c2)C(NC(=O)c2ccc(=O)[nH]n2)C1 (stereo not given)	i	i	i	i	i	i
COc1ccc(-c2noc(N3CCC(C(=O)NCCCN4CCCCC4)CC3)n2)cc1	i	i	i	i	i	i
CCN1C(=S)SC(=O)C1=C1C=C(C)OC(C)=C1	i	i	i	+	i	i
COCc1cc(=O)n2[nH]cc(-c3ccccc3)c2n1	i	i	nt	i	i	i
Cn1nc(-c2ccccc2)c2nc3ccccc3nc21	i	28.3	i	+	i	i
CC(C)c1ccc(N(CC(=O)NCCCN2CCOCC2)S(=O)(=O)c2ccccc2)cc1	i	nt	nt	i	i	nt
COc1ccc(COCC(O)CN2CCN(S(=O)(=O)c3c(F)cccc3F)CC2)cc1OC (stereo not given)	i	nt	nt	i	i	nt
Cc1ccc(-n2c(C)cc(=O)cc2C)cc1[N+](=O)[O-]	24.9	i	i	i	i	i
COCCOc1ccc(C(F)(F)F)cc1NC(=O)COC(=O)C12CC3CC(CC(O)(C3)C1)C2	i	i	i	i	i	i
CC(=O)Nc1ccc(NC(=O)CS(=O)(=O)c2cn(CC(=O)N3CCC(C)CC3)c3ccccc23)cc1	i	i	i	i	i	i
SMILES	Vc quorum ag	UGM FP inh	Mtb bLac sens	MazF activator	FadD28 binding	Rv3671c protease
CCCc1nc(SCC(=O)Nc2nccs2)c2ccccc2n1	i	i	i	i	i	i
N#CC12C(=O)NC(=O)C1(C#N)C21CCCC1 (stereo not given)	i	nt	nt	i	i	nt
CCCCCCOC(=O)C(C#N)c1nc2ccccc2nc1N1CCOCC1 (stereo not given)	i	i	i	i	i	i
C#CCN1c2ccccc2Sc2cccnc21	i	i	i	71	i	i
CCOc1ccc(/C=C2\N=C(c3cccs3)OC2=O)cc1OC	nt	38	i	nt	nt	i
Nc1ccc2nonc2c1[N+](=O)[O-]	i	23	i	i	i	i
Cc1nnc(SCc2nc3sc4c(c3c(=O)[nH]2)CCCC4)n(N)c1=O	nt	nt	i	i	nt	i
CCc1cc2cc3c(cc2nc1SCC(=O)Nc1c[nH]c(=O)[nH]c1=O)OCO3	i	i	i	i	i	i
O=c1c2ccccc2nc(/C=C/c2ccc([N+](=O)[O-])o2)n1-c1ccc(O)cc1	i	nt	nt	i	i	nt
CC12CCC(=O)N1C(C(=O)NCc1ccccc1Cl)CS2 (stereo not given)	i	i	i	i	i	i
CCCCCCCCCCCCCCCC(O)C[N+](C)(C)CCO (stereo not given)	i	nt	nt	i	34.8	nt
COc1cc(/C=C2\N=C(c3ccccc3)OC2=O)ccc1OC(C)=O	i	i	i	i	i	i
CCC(=O)NC(c1cccs1)c1cc([N+](=O)[O-])c2cccnc2c1O (stereo not given)	96.4	i	i	i	i	i
Cn1cc(S(=O)(=O)NC2CCCCC2)c(=O)n(C)c1=O	i	i	i	i	i	i
CCOC(=O)C1(CCc2ccccc2)CCN(C(=O)[C@@H]2C[C@@H](C)NC(=S)N2)CC1	i	i	i	i	i	i
COc1ccc(OC)c(/C=C2\N=C(c3ccccc3)OC2=O)c1	i	i	i	+	i	i
C[C@@H]1CCCCCCCCC(=O)OCCN(C(=O)OC(C)(C)C)[C@H](C)CCCCCCCCC(=O)OCCN(C(=O)OC(C)(C)C)[C@H](C)CCCCCCCCC(=O)OCCN1C(=O)OC(C)(C)C	nt	i	i	i	nt	i
N#C/C(=C\c1ccccc1[N+](=O)[O-])c1nc(C2CC2)cs1	i	i	i	i	i	i
COc1[nH]c(/N=C/c2ccccc2)c(C#N)c1C#N	i	i	i	74	28	i
O=C(COC(=O)c1cccc(NS(=O)(=O)c2ccc(F)c(F)c2)c1)NC(=O)NC1CCCCC1	i	i	i	i	32	i
C/C(Sc1nnc(Cc2ccccc2)o1)=C(\O)c1ccccc1	i	nt	nt	i	i	nt
C=CCn1c(O)c(N=Nc2ccccc2O)c2ccccc21	i	i	?	311	i	i
CCCCCCNC(=O)C(C#N)c1nc2ccccc2nc1N1CCOCC1 (stereo not given)	nt	14	i	577	i	i
CCN1/C(=C2\OC(=S)N(C)C2=O)C=Cc2ccccc21	i	i	i	655.7	i	i
CCn1c(/C=C/c2c(C)[nH]c3ccccc23)nc2ccccc2c1=O	i	nt	i	105.5	i	i
CCC(=O)N1N=C(c2ccc(NS(=O)(=O)c3ccccc3)cc2)CC1c1ccco1 (stereo not given)	i	i	i	i	i	i
CCOC(=O)/C(C#N)=N/Nc1ccccc1OC	i	i	i	64.6	i	i
COc1ccc(N(CC(=O)N/N=C/c2ccc(-c3ccc([N+](=O)[O-])cc3)o2)S(=O)(=O)c2ccc(C)cc2)cc1	i	14	i	i	i	i
Cc1cc(C(=O)N/N=C/c2ccc(-c3ccc([N+](=O)[O-])cc3C)o2)n[nH]1	i	i	i	75	i	i
